# Assay results published in publication PMC4336329 (PLoS ONE, 2015).
# Screen size: about 310,000 compounds; about 14,000 (4.5%) showed an effect of 50% or more. The effect is printed as a negative number. The sample holds strong results, similar compounds and a random draw of the others, so the mix is not that of the screen.
# Biological target: human ether-à-go-go-related gene (hERG) potassium channel (human, UniProt Q12809)
# Test: primary screen, population patch clamp on CHO cells stably expressing hERG; higher = less effect of the substance
# 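Also: peak tail current of the secondary pulse compared with the same well before compound.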
# Sequence of human ether-à-go-go-related gene (hERG) potassium channel (Q12809 whole entry, looked up): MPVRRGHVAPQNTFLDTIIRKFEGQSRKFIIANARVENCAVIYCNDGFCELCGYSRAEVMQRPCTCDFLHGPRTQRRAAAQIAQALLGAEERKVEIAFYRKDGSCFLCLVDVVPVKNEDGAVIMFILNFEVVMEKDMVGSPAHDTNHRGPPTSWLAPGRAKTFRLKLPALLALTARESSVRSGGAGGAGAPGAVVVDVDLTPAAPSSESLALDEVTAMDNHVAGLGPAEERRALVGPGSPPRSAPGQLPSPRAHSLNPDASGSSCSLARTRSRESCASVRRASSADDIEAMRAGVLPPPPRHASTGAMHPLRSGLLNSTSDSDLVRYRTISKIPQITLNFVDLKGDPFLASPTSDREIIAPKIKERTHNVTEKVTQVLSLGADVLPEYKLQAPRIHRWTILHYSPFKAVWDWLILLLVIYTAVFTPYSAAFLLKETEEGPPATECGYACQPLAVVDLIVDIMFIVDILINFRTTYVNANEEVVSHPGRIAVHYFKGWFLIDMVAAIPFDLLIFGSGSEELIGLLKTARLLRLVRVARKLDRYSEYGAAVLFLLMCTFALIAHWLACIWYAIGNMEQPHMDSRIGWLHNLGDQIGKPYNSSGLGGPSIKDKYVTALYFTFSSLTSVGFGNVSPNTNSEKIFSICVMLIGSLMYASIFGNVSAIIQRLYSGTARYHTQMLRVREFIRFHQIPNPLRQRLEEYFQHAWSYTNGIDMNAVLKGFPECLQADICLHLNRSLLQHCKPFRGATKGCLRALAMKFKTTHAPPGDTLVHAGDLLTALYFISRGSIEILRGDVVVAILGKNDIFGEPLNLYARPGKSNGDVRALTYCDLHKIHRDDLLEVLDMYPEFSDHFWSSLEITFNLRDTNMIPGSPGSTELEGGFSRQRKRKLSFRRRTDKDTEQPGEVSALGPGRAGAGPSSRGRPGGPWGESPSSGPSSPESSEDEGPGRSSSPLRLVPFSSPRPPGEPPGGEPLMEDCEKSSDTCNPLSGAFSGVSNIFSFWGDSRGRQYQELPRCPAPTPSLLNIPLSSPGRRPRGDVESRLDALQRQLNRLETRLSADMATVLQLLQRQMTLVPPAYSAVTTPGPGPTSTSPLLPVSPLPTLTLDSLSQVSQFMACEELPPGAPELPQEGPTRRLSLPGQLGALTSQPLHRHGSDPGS
row,Structure (SMILES),"hERG current change (%, negative = inhibition) at 10uM [%]"
1,c1ccc(Cn2nnc3c(N4CCc5ccccc5C4)ncnc32)cc1,-21.5
2,O=C(NC1CCCC1)c1ccccc1OCc1ccccc1,-39.6
3,CCOC(=O)C1CCCN(CCC(=O)Nc2ccc(Br)cc2)C1.Cl (centres unmarked),-66.7
4,O=C(C[n+]1ccccc1)N1c2ccccc2Sc2ccccc21.[Cl-],20.7
5,CC(=O)Nc1ccc(-c2csc(NC(=O)C3CCN(S(=O)(=O)c4cccs4)CC3)n2)cc1,-2.9
6,CN1/C(=C\C(=S)NC(=O)c2ccccc2Cl)C(C)(C)c2ccccc21,23.6
7,O=C(Cc1ccccn1)c1ccc(Cl)cc1,17
8,CCCN(CCC)CC(O)CN(c1ccccc1)S(=O)(=O)c1ccc(C)cc1 (centres unmarked),-80.3
9,O=C(O)CCCCCn1c(SCC(=O)c2ccc(O)c(O)c2)nc2ccsc2c1=O,32.2
10,CCCOC(=O)C[N+](C)(C)CCOC1CC2CCC1(C)C2(C)C.[Br-] (centres unmarked),13
11,O=C1NC(c2ccccc2)CCC1(Cl)Cl (centres unmarked),6.57
12,O=C(CN(Cc1ccc(Br)cc1)S(=O)(=O)c1ccccc1)NCC1CCCO1 (centres unmarked),-6.72
13,NC(=O)CSc1nnc(-c2ccccc2Br)n1-c1cccc(C(F)(F)F)c1,-11.9
14,C=CCn1nc([N+](=O)[O-])nc1Sc1cccc2cccnc12,-2.55
15,Cc1cc(C)cc(NC(=O)C2CCN(S(=O)(=O)c3ccc4c(c3)NC(=O)C(C)S4)CC2)c1 (centres unmarked),8.79
16,COc1ccc2c(-c3ccccc3)cc(SCC(=O)N(C)C)nc2c1,-22.9
17,CCC(/C=C1\Sc2ccc(OC)cc2N1CC)=C\c1sc2ccc(OC)cc2[n+]1CCCS(=O)(=O)[O-],15
18,O=C(Nc1cccc(F)c1)N1CCN(C/C=C/c2ccccc2)CC1,-59
19,Cc1ccccc1N1CCN(c2ncnc3scc(-c4cccs4)c23)CC1,-1.45
20,COc1ccc(N(CC(=O)NCc2cccs2)S(=O)(=O)c2ccc(F)cc2)cc1,-0.742
21,O=C(Cc1ccc(Br)cc1)N1CCN(Cc2ccccc2)CC1,-30.9

row,Structure (SMILES),"hERG current change (%, negative = inhibition) at 10uM [%]"
1,CN(C)S(=O)(=O)N1CCc2ccc(NC(=O)c3ccc(C(F)(F)F)cc3)cc2C1,25.4
2,CC(C)Oc1ccc(C(CCNCc2ccc(O)cc2)c2ccccc2)cc1 (centres unmarked),-58.7
3,CCN1CCN(Cc2ccc(NC(=O)c3ccc(C)c(NC(=O)N4CCNC4=O)c3)cc2C(F)(F)F)CC1,1.09
4,O=C(NCc1ccccc1)C(=O)NCC1OCCN1C(=O)c1cccs1 (centres unmarked),-65.3
5,COc1ccc(CNC(=O)C2CCC(CNS(=O)(=O)c3cccs3)CC2)cc1 (centres unmarked),-18.9
6,CN(C)CCCN(C(=O)c1ccco1)c1nc2ccc(F)cc2s1.Cl,-70.5
7,Cc1cc(Cl)c2oc(C(=O)N(C)CCCCN3CCOCC3)c(C)c2c1,-46
8,CN(C)CCCn1c(=O)n(Cc2ccco2)c(=O)c2c3c(sc21)CCCCC3,-71.1
9,O=C(NCCCn1ccnc1)c1ccco1,-4.47
10,O=C(O)C1CC1(c1ccccc1)c1ccccc1 (centres unmarked),17.7
11,Oc1ccc(-c2cc(-c3ccc(O)cc3)nc(-c3ccccc3)n2)cc1,20.1
12,Cc1occc1-c1nnc(SCC(=O)NCC2CCCO2)n1C (centres unmarked),-2
13,COc1cccc(NC(=S)N(CCN2CCCCC2)Cc2ccco2)c1,-43.9
14,CC(Sc1ccc(Cl)cc1)C(=O)Nc1ccc(S(=O)(=O)N2CCOCC2)cc1 (centres unmarked),-22.7
15,O=C(C1=C[C@@H](C2CC2)C[C@@H](OCCCCO)O1)N1CCN(Cc2ccccc2)CC1,0.7
16,N/C(Cc1ccc([N+](=O)[O-])cc1)=N\OC(=O)Cc1ccc(Cl)cc1,-4.39
17,Cc1ccc(CSCCNC(=O)CSCc2ccc([N+](=O)[O-])cc2)cc1,-71.4
18,CCCCCCn1c(CN2CCN(Cc3ccccc3)CC2)nc2c1c(=O)n(C)c(=O)n2C,-71.8
19,O=C(c1ccc(C(F)(F)F)cc1)C1CCCN(C(=O)CN2CCCC2=O)C1 (centres unmarked),0.525
20,O=C(/C=C/c1ccc2c(c1)OCO2)c1cccnc1,-27.8
